# Laboratory results as given in PubChem BioAssay (NCI).
# About 83,000 compounds went through this panel and 20% of them were active in at least one assay; those are over-represented in the sample as a whole.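 Cells were grown in 96-well plates and exposed to the test compound at a single concentration for 48 hours; results are reported as percent growth, with values below 10 considered active.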 Values without a mark were called inactive. The source made the active and inactive calls.
# Legend:
# Assay in all cases: NCI-60 one-dose screen, 48 h (100 = growth as untreated, 0 = no growth, -100 = all killed)
# Conditions in all cases: 10 µM unless noted
# SK-MEL-2 melanoma = tested on: SK-MEL-2 melanoma
# EKVX NSCLC = tested on: EKVX NSCLC
# SN12C renal = tested on: SN12C renal
# UO-31 renal = tested on: UO-31 renal
# TK-10 renal = tested on: TK-10 renal
# ACHN renal = tested on: ACHN renal
# CAKI-1 renal = tested on: CAKI-1 renal
# A498 renal = tested on: A498 renal
# CCRF-CEM leukemia = tested on: CCRF-CEM leukemia
# MOLT-4 leukemia = tested on: MOLT-4 leukemia
Compound,growth (SK-MEL-2 melanoma),growth (EKVX NSCLC),growth (SN12C renal),growth (UO-31 renal),growth (TK-10 renal),growth (ACHN renal),growth (CAKI-1 renal),growth (A498 renal),growth (CCRF-CEM leukemia),growth (MOLT-4 leukemia)
OC(c1cc2cc(Cl)ccc2c2cc(C(F)(F)F)ccc12)C1CCCCN1 (centres undefined),-92% (active),-40.4% (active),-62.8% (active),-88.2% (active),-96.4% (active),-78.2% (active),-74.2% (active),27.2%,-61.2% (active),–
CN1CCN(Cc2ccc(NC(=O)c3cncc(C#Cc4ncc5cnccn45)c3)cc2C(F)(F)F)CC1,-12.9% (active),77.2%,54.5%,18.3%,81.4%,30.7%,31.5%,65.2%,41.9%,43.5%
Cc1c(C)c(C)c([N+](=O)[O-])c([N+](=O)[O-])c1C,103%,90.7%,98.7%,81.8%,91.3%,98.9%,90.8%,67.9%,121%,–
c1ccc(C(CC2=NCCCN2)c2ccccc2)cc1,108%,97.2%,90.9%,76.8%,110%,104%,97.6%,111%,9.65% (active),92.7%
COc1cc2c(cc1OCCCOc1cc3c(cc1OC)C(=O)N1CCC[C@H]1C=N3)C=CC(C)(C)O2,88.4%,154%,94.3%,96.5%,187%,95.7%,106%,98.8%,6.05% (active),–
C#CC[C@@H]1C[C@]2(C)[C@H]3CC=C4[C@H]5[C@@H](C)[C@H](C)CC[C@]5(C(=O)NCCCCN)CC[C@@]4(C)[C@]3(C)CC[C@H]2C(C)(C)[C@H]1OC(C)=O,101%,96%,73.8%,59.4%,97.7%,89.5%,50.5%,118%,30%,14.9%
C[C@@H](C[C@H](CC1CC1)c1ccccc1)c1ccc2ccccc2c1,109%,101%,103%,90.1%,105%,106%,92.9%,100%,96.4%,–
CN(C)c1ccc(/C=N/Nc2nnc3n2N=C(c2ccc(Cl)cc2)CS3)cc1,97.5%,89%,95%,74.9%,92.9%,99.5%,96.8%,85.6%,86.8%,66.6%
C=CCOc1c(Br)cc(Br)cc1Br,69.3%,64%,62.9%,28.2%,102%,48.7%,76.5%,55.9%,43.6%,64.6%
C#CCNC(=S)N/N=C(\C)c1ccccn1,74.3%,22.1%,13.4%,-13.9% (active),50.9%,15.7%,-13.6% (active),16.7%,13.4%,3.54% (active)
Fc1[nH]nc2ccc([C@@H]3Nc4ccc5[nH]ncc5c4[C@H]4C5CCC(C5)[C@@H]34)cc12 (some centres undefined),33.1%,36.1%,46.1%,51.3%,42.4%,43.7%,32.6%,-12.4% (active),18%,–
Nc1ccc(C(OC(=O)c2cc3ccccc3c(Cc3c(O)c(C(=O)OC(c4ccc(N)cc4)(c4ccc(N)cc4)c4ccc(N)cc4)cc4ccccc34)c2O)(c2ccc(N)cc2)c2ccc(N)cc2)cc1,-17.2% (active),-5.75% (active),-2.33% (active),29%,44.6%,47.5%,11.3%,-3.31% (active),21.6%,–
C=CCN(CCOC(=O)c1ccc([N+](=O)[O-])cc1)CCOC(=O)c1ccc([N+](=O)[O-])cc1,110%,96.1%,143%,69.9%,114%,95%,86.1%,95.2%,94.3%,96.2%
Cc1cc(-c2nnc(/C=C/c3ccc4c(c3)OCO4)o2)n[nH]1,30.1%,90.6%,85.5%,70.1%,81.8%,95.7%,59.8%,73.2%,58.1%,69.7%
COc1cc(NC(C)CCCN)c2ncccc2c1Sc1ccc(Cl)cc1 (centres undefined),102%,71.9%,64.9%,40.1%,78.6%,74.8%,50.2%,55.9%,44.7%,31.7%
Oc1c(C(c2ccc(F)cc2)N2CCCCC2)ccc2cncnc12 (centres undefined),-16.6% (active),16.9%,10%,11%,9.03% (active),10.9%,19%,-8.07% (active),18.5%,13.1%
COc1cc(C2=NOC(c3cc(OC)c(OC)c(OC)c3)C2)ccc1OCCCCOc1cc2c(cc1OC)C(=O)N1CCC[C@H]1C=N2 (some centres undefined),1.46% (active),-39.6% (active),6.18% (active),7.06% (active),-22.4% (active),5.06% (active),5.08% (active),-58.7% (active),-37.5% (active),2.1% (active)
Cc1cc(C)cc(NC(=O)Cn2nncc2CN2C(=O)CSC2=O)c1,106%,90.3%,103%,99.7%,99.8%,99.6%,95.2%,118%,113%,105%
CC[C@H](Nc1nc(N)nc(N)c1Cl)c1nc2cccc(NCc3ccc(C(=O)NO)cc3)c2c(=O)n1-c1ccccc1,71.5%,42%,10%,20.6%,-1.39% (active),3.82% (active),39.6%,-12.7% (active),7.44% (active),0.294% (active)
COc1ccc2[nH]c(C(=O)OCc3ccc4c(Br)cc(Br)c(O)c4n3)cc2c1,-40.3% (active),-70.9% (active),-71.2% (active),-100% (active),-95.6% (active),-98.3% (active),-98.7% (active),-17.1% (active),3.76% (active),-8.86% (active)
CCN(C)CCCOc1ccc(/C(=C(\C)Cc2cccc(OC)c2)c2ccc(OC(C)=O)cc2)cc1,103%,92.5%,95%,92%,95%,104%,94.9%,94.3%,96.6%,103%
N=c1n(Cc2ccccc2)c(N)cc(=O)n1Cc1ccccc1,94.6%,0.834% (active),12.8%,13.4%,16.4%,4.21% (active),0.138% (active),40.6%,21.4%,-28.6% (active)
CCN(CC)CCCNc1cccc2c(C)cc(OC)nc12,97.4%,114%,88.4%,56.9%,96.3%,91.6%,96.8%,70.3%,102%,78.7%
CC(C)OC(=O)c1ccc([N+](=O)[O-])cc1,122%,96%,97.7%,104%,113%,114%,103%,79.2%,103%,113%
COc1cc2nccc(Oc3ccc(NC(=O)C4(C(=O)Nc5ccc(F)cc5)CC4)cc3)c2cc1OC(=O)c1ccc(N)cc1,31.3%,25.7%,27.6%,9.18% (active),72.2%,39.5%,20.9%,64%,27.8%,3.73% (active)
COc1ccc(-n2nc(C(=O)NCC(=O)Nc3nc4cc(OC)ccc4s3)c3ccccc3c2=O)cc1,-19.9% (active),30.4%,41.7%,-0.0591% (active),-41.9% (active),-1.26% (active),-27.5% (active),-2.05% (active),92.7%,58.5%
COc1cc(CN2CCO[C@H](COc3cccc(F)c3)C2)ccc1Cl,31%,46.3%,29.3%,45.6%,46.9%,53.9%,41.3%,30.6%,42.8%,52.8%
